Source: article PMC4336329 (PLoS ONE, 2015)
Screen size: about 310,000 compounds; about 14,000 (4.5%) showed an effect of 50% or more. Effects have a minus sign here. Many of the other results were omitted from the sample, so strong results are more common in it than they were.

The compounds below were run against human ether-à-go-go-related gene (hERG) potassium channel (human, UniProt Q12809) (assay: primary screen, population patch clamp on CHO cells stably expressing hERG; higher = less effect of the substance).
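Note: peak tail current of the secondary pulse compared with the same well before compound.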

human ether-à-go-go-related gene (hERG) potassium channel, sequence (Q12809 whole entry, looked up): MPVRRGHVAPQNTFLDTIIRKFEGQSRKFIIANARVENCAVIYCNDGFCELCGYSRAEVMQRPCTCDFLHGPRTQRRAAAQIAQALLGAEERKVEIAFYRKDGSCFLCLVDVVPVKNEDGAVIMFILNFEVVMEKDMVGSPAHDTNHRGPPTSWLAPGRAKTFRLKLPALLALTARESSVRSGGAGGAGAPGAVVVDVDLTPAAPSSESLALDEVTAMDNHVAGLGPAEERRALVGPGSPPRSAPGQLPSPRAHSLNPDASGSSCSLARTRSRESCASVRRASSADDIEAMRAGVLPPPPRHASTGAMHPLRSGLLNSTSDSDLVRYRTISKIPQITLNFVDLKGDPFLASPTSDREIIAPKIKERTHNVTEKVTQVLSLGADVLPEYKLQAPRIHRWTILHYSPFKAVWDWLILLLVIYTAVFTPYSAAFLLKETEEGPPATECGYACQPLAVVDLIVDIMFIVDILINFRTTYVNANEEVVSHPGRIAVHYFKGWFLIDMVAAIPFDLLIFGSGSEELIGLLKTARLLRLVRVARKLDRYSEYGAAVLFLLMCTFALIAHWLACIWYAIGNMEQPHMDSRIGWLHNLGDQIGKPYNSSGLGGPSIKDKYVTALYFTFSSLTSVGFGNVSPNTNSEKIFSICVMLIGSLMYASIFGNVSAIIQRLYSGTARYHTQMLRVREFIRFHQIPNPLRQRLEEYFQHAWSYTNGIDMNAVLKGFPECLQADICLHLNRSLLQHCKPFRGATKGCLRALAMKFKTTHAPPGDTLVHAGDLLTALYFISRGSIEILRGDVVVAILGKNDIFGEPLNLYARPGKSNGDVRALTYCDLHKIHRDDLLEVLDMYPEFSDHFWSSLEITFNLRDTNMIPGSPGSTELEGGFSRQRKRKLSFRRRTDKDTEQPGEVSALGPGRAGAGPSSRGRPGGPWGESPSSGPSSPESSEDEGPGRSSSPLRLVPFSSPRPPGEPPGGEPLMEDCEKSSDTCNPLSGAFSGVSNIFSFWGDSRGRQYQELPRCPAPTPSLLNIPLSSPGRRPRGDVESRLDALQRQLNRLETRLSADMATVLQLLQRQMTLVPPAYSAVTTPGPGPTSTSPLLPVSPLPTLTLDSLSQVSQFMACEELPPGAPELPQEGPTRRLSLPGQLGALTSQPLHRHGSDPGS

Structure (SMILES)	hERG current change (%, negative = inhibition) at 10uM [%]
Cc1noc(C)c1COC(=O)/C=C/c1ccc(Cl)cc1	0.131
COc1ccc(CC(C)NCCc2ccc(OC)c(OC)c2)cc1 (centres unmarked)	-60.3
CC(=O)c1cccc(OCc2cc(C(=O)N(C)C(C)c3ccccn3)no2)c1 (centres unmarked)	-4.32
O=C(CCCc1ccccc1)Nc1ccnn1C1CCN(Cc2ccccn2)CC1	-15.2
CC(C)(C)c1ccc(C(=O)N2CCN(CCNC(=O)C(=O)NCc3ccccc3)CC2)cc1	-57
CC1(C)CC(=O)CC(C2(O)C(=O)N(Cc3ccccc3)c3ccccc32)O1 (centres unmarked)	7.55
COc1cccc(CNn2cnnc2)c1OCc1ccccc1F	6.85
CCc1c(C)nc2cc(-c3cccc(Br)c3)[nH]n2c1=O	-3.6
COc1ccc(C(CNC(=O)c2cccc(N(C)C)c2)N2CCCC2)cc1 (centres unmarked)	-28.3
O=C(N/C(=C\c1ccc([N+](=O)[O-])cc1)C(=O)N1CCCCC1)c1ccc(Br)o1	-72
COc1ccc(C(=O)ON=C2CCN(C)CC2)cc1.Cl	12.8
Cc1cc(C(=O)N2CCN(Cc3ccc4c(c3)OCO4)CC2)on1	-4.02
Cc1ccc(-c2nc3cnccn3c2Nc2ccc3c(c2)OCCO3)o1	-23.8
CCN1CCN(C(c2ccccn2)c2c(NC(=O)c3ccccc3)sc(C)c2C)CC1 (centres unmarked)	-59.8
CN1CCC(N(C)C(=O)c2cc(-c3ccccc3Cl)nc3ccccc23)CC1.Cl	-84.3
COc1cccc(C(=O)NCc2ccc3c(c2)OCO3)c1OC	16.3
CC1CC(C)CN(C(=O)c2ccncc2)C1 (centres unmarked)	10.1
CC(=O)N1CCN(CCN2C(C)=CC(=C(C#N)C#N)C=C2C)CC1	-3.8
COc1ccccc1NS(=O)(=O)c1cccc(NC(=O)c2nc3nc(C)cc(C)n3n2)c1	-55.2
CC(C)(C)OC(=O)NCCCC[C@H](NC(=O)c1[nH]cnc1C(=O)Nc1ccccc1)C(=O)OC(C)(C)C	15.6
COc1ccc2[nH]c(C(=O)N3CCC(CO)(Cc4cccc(C(F)(F)F)c4)CC3)c(C)c2c1	7.98
CC(Nc1ncnc2sccc12)c1ccccc1 (centres unmarked)	-29.8
Cc1ccc(Cl)c(OCC(=O)Nc2cc(S(=O)(=O)N3CCOCC3)ccc2N2CCCC2)c1	-15.4

Structure (SMILES)	hERG current change (%, negative = inhibition) at 10uM [%]
Cc1ccc(C(=O)N(C)CC(=O)Nc2cccc(C)c2C)o1	9.83
CN(C)C1=NC[C@H](Cc2ccccc2)N1CCC1CCCC1	-43.5
O=C(NCc1ccc(F)cc1)C(C(=O)NCc1ccc(F)cc1)c1ncc(C(F)(F)F)cc1Cl	1.56
O=c1c2ccccc2nc(SCc2cc(F)cc3c2OCOC3)n1Cc1ccco1	-2.26
COc1ccccc1CC(=O)Nc1ccc(S(=O)(=O)N2CCN(C)CC2)cc1	14.4
COc1ccccc1S(=O)(=O)Cc1ccc(C(=O)N2CCN(c3ccc(C)cc3)C(C)C2)o1 (centres unmarked)	-24.6
CC(C)CCOc1ccc(NC(=O)C2OC3OC(C)(C)OC3C3OC(C)(C)OC23)cc1 (centres unmarked)	20.5
CC(C)(CO)NCc1ccccc1OCC(=O)Nc1ccccc1	-14
COc1ccc(NC(=O)CN(C)C2CCCCC2)cc1Cl	-55
CCOC(=O)c1sc(NC(=O)c2ccc(C)o2)nc1C	-5.35
CC(C)[C@H](NC(=O)[C@@H]1Cc2ccccc2CN1)C(=O)Nc1ccc2c(c1)OCCO2	-30.2
COc1cccc(NC(=S)N2CCN(c3ccc([N+](=O)[O-])cc3)CC2)c1	-27.5
CCNCCC(=O)N1c2ccccc2Sc2ccc(NC(=O)OCC)cc21.Cl	-29.6
COc1ccc(C[C@H]2CN3C(=NC[C@@H]3Cc3ccccc3)N2CCNC(=O)CCC2CCCCC2)cc1	-73.7
CN(C)S(=O)(=O)c1cccc(NC(=O)c2sccc2-c2ccccc2)c1	-26.1
Cc1ccc(S(=O)(=O)N2CCOC23CCN(C(=O)c2ccc(Cl)cc2Cl)CC3)cc1	-48.1
COCCNC(=O)C(=O)N/N=C(\C)CC(=O)Nc1cccnc1	8.89
Cc1cc(N2CCN(C)CC2)n2nc(-c3ccc(Cl)cc3)nc2n1	-77.3
COc1ccccc1C(=O)COC(=O)c1nc(Cl)ccc1Cl	-0.91
CCn1c(SCC(=O)Nc2ccc(NC(C)=O)cc2)nc2c1c(=O)n(C)c(=O)n2C	24.7
OC(CNCCC(c1ccccc1)c1ccccc1)COc1ccccc1 (centres unmarked)	-71.4
Cl.OC(COc1c(F)cc(Br)cc1F)CN1CCN(c2ccc(F)cc2)CC1 (centres unmarked)	-25.7
O=C(NCc1ccco1)c1ccc(CS(=O)(=O)c2cccc(C(F)(F)F)c2)o1	-60.3

Structure (SMILES)	hERG current change (%, negative = inhibition) at 10uM [%]
Cc1cc2c(cc1S(=O)(=O)NCCc1ccc(Cl)cc1)OCC(=O)N2	-21.3
COc1ccc(NC(=O)CN2CCCCC2)cc1.O=C(O)C(=O)O	3.8
CCOc1ccc(C(CC(=O)O)NC(=O)COc2ccccc2OC)cc1OC (centres unmarked)	26.4
CCOC(=O)C1CCN(C(=O)Cn2cnc3sc(C)c(S(=O)(=O)N4CCOCC4)c3c2=O)CC1	-14
C/C(=N\NC(=O)c1cc(-c2ccccc2C)nc2ccccc12)c1cccnc1	-10.3
Cn1c(Sc2ccc(C(=O)O)cc2[N+](=O)[O-])nnc1-c1ccccc1	-6.68
COc1ccc(C/C(N)=N/OC(=O)c2cccc([N+](=O)[O-])c2)cc1	-44.2
COc1ccc(C(=O)CCC(=O)Nc2ccc(Cl)cc2)cc1	11.2
COc1ccccc1N1CCN(CCCNc2c(C)c(=O)n(C)c(=O)n2C)CC1	-5.42
COc1ccc(C(CNC(=O)c2oc3ccc(Br)cc3c2C)N2CCCCC2)cc1 (centres unmarked)	-13.3
O=C(CC(c1ccccc1)c1cc(Br)ccc1O)NCCN1CCOCC1 (centres unmarked)	-34.7
Cc1ccnc(SCCn2c(N3CCN(c4ccccc4)CC3)nc3c2c(=O)[nH]c(=O)n3C)n1	-17.3
O=C(NCCC1=CCCCC1)c1cc(-c2ccccn2)nc2ccccc12	8.77
CCn1cc(C(=O)N2CCN(c3ccc([N+](=O)[O-])cc3)CC2)c(=O)c2ccc(C)nc21	-70.9
O=C(Cc1ncc(C(F)(F)F)cc1Cl)N1CCN(c2cccc(Cl)c2)CC1	-60.6
O=S(=O)(c1ccc(Cl)cc1)c1nc(-c2ccccc2F)oc1NCCCN1CCOCC1	-10.4
CCCOc1ccc(C(=O)Nc2ccc(N3CCN(C(=O)c4ccco4)CC3)cc2)cc1	13.2
O=C(O)CC(NC(=O)c1ccco1)c1ccco1 (centres unmarked)	17.4
O=C(c1cc(C2CC2)nn1-c1ccccc1)N1CCN(S(=O)(=O)c2cccc(F)c2)CC1	-28.1
Br.Cc1nc2ncccn2c1-c1csc(Nc2ccc(S(N)(=O)=O)cc2)n1	0.703
N#C/C(=C\c1cccnc1)C(=O)Nc1ccccc1	4.04
c1ccc2c(c1)nc(NCc1ccc3c(c1)OCO3)n2CCN1CCOCC1	-66.8
CCCC(=O)Nc1ccc(C(=O)COC(=O)C2CC2C)cc1 (centres unmarked)	5.46

Structure (SMILES)	hERG current change (%, negative = inhibition) at 10uM [%]
Cc1ccc2c(c1)nnn2C1CCN(CC(=O)Nc2ccccc2N2CCOCC2)CC1	-69.8
COc1ccc(S(=O)(=O)N2CCCC(C(=O)NCCCn3ccnc3)C2)cc1OC (centres unmarked)	7.83
O=C(CSc1c(Cl)cccc1Cl)N1CCC(c2nc3ccccc3s2)CC1	-0.729
Cc1cc(Cl)c(S(=O)(=O)N2CCN(c3ccccn3)CC2)cc1OCC(N)=O	17.6
O=[N+]([O-])c1ccc(N2CCN(C(=S)Nc3ccc(F)cc3)CC2)cc1	-44.4
CCCOc1ccc2oc(=O)c3c(c2c1)CCCN3C(=O)CN1CCN(c2ncccn2)CC1	-70.1
COCCNC(=O)C1CC(c2ccc([N+](=O)[O-])cc2)=NO1 (centres unmarked)	-0.798
Cc1ccccc1NC(=O)CSc1nc(-c2ccccc2)cc(=O)[nH]1	24.9
CCOc1ccc(C(=O)N2CCc3cc(OC)c(OC)cc3C2)cc1OCC	2.45
O=C(C1CC1)N1c2ccccc2Sc2ccccc21	7.2
O=S(=O)(NCc1ccco1)c1cccc(S(=O)(=O)N2CCCCC2)c1	-32.2
CCOc1ccc2[nH]c(=O)c(CN(Cc3cccnc3)C(=O)Nc3ccccc3OC)cc2c1	-6.63
C[C@H](NC(=O)OCc1ccccc1)C(=O)NNC(=O)[C@H](Cc1ccccc1)NC(=O)OC(C)(C)C	31.2
O=C(c1cc(-c2ccc(Cl)cc2Cl)on1)N1CCN(C(=O)c2ccco2)CC1	-70.2
Oc1c(C(c2cccs2)N2CCN(c3ccc(F)cc3)CC2)sc2ncnn12 (centres unmarked)	-66
CC(C)=CCCC(C)N(C=O)C(C)CCC=C(C)C (centres unmarked)	-1.01
Cc1ccc(S(=O)(=O)/N=C2/C=C(C3C(=O)CC(C)(C)CC3=O)C(=O)c3ccccc32)cc1	0.322
O=C(N/N=C(\c1ccccc1)c1cccnc1)c1cccc(F)c1	-61.5
CC(=O)N1CCN(Cc2nc3cc(NC(=O)c4cccs4)ccc3n2C)CC1	13.8
COc1ccc(S(=O)(=O)N2CCc3ccccc32)cc1C(=O)Nc1ccc(C(N)=O)cc1	9.8
Cc1cc(/C=N/O)c(C)n1-c1ccc(Br)cc1	-34.2
Cc1ccc(NC(=O)NCCCl)cc1S(=O)(=O)N1CCOCC1	1.99
CCOC(=O)c1cnc2ccccc2c1NCCc1ccc(OC)c(OC)c1	-78.2
